Bioassay records (PubChem BioAssay)
Hits are enriched below; roughly 27% of the tested compounds scored in any of these assays.
CYP2C9 act = activators of human CYP2C9; P11712; recombinant CYP2C9, luciferin-H conversion, luminescence; stronger effect = higher value; factor 1 = untreated enzyme, 0 = blocked; activation factor at 5 µM; 96,000 tested, 1.4% active;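 active = activation factor of 2 or more for CYP2C9 at a 5 µM dose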;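 also: 0 = sulfaphenazole-blocked wells and 1 = vehicle-only wells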
Target sequence (P11712 whole entry, looked up): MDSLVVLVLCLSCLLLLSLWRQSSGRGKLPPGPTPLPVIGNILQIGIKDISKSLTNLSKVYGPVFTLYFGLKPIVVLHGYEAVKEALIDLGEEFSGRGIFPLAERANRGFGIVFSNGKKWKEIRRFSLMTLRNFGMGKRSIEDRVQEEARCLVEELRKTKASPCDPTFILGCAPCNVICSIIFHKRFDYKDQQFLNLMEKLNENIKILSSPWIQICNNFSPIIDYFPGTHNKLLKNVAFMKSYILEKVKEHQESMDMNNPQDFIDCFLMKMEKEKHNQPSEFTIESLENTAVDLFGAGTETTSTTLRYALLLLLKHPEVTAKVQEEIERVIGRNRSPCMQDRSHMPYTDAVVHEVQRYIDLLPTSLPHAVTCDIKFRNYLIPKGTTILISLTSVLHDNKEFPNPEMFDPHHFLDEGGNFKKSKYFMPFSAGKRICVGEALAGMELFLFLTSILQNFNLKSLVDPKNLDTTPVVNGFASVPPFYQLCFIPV
Cav32 inh = human Cav3.2 channel inhibition, primary screen; O95180; Cav3.2-expressing cells, Fluo-4 calcium fluorescence FDSS; stronger effect = lower value; B-score at 10 µM; 100,000 tested, 4% active; AID 449739;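 active = single-dose well whose peak fluorescence ratio is a statistical outlier from its plate by either plate-standardised score or position-corrected B-score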
CYP2C9 inhib = human CYP2C9 inhibition. CYP2C9 Supersomes, luciferin-H conversion, luminescence. inhibition, % at 5 µM. 96,000 tested, 20% active. AID 777;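 active = blocking of liver enzyme CYP2C9 beyond about 50% at 5 µM, limit read from the data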
CYP2C19 activ = cytochrome P450 2C19 (human) activation. P33261. recombinant CYP2C19, luciferin-H EGE luminescence; stronger effect = higher value; 0 = fully inhibited enzyme, 1 = untreated enzyme. activation factor at 5 µM. 96,000 tested, under 10 active. AID 1025;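 active = activation factor of at least 2 at 5 µM in the primary screen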;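 also: 0 = wells with 2.5 mM tranylcypromine and 1 = vehicle-only wells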
CYP2C19 inhib = inhibitors of human CYP2C19 | P33261 | CYP2C19 Supersomes, luciferin-H EGE luminescence, 30 min | inhibition, % at 5 µM | 96,000 tested, 21% active | AID 778;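 active = CYP2C19 inhibition above a set limit at 5 µM in the primary screen, cut at about 50% in these data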;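 also: plate controls were negative control wells for no effect and 2.5 mM tranylcypromine positive control for full effect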
* marks the source's active call; other numbers are inactive results; / = not tested or not shown.

SMILES | CYP2C9 act | Cav32 inh | CYP2C9 inhib | CYP2C19 activ | CYP2C19 inhib
Cc1ccc(NC(=O)COC(=O)C2CCC(=O)N2)c(S(=O)(=O)N2CCOCC2)c1 (stereo not given) | 1.7 | 1.2 | -75 | 1.1 | -10
COc1ccc(CNC(=O)Cc2csc(Nc3nc(=S)[nH]c4ccccc34)n2)cc1 | 0.1 | / | 86* | 0.3 | 66*
O=C(COc1ccccc1)Nc1ccccc1N1CCCCC1 | 0.2 | 0.41 | 78* | 0.3 | 66*
CC(=O)Nc1ccc2nc(SCC(=O)Nc3ccc(N4CCOCC4)c(Cl)c3)sc2c1 | 0.2 | 0.96 | 76* | 0.6 | 45
CCOC(=O)c1cc(-c2ccc(/C=N\n3cnnc3)o2)ccc1Cl | 0.3 | 0.92 | 66* | 0.8 | 22
Cc1cccc(NC(=O)N2CCC(NC(=O)c3ccccc3C)CC2)c1 | 1 | -0.17 | -5 | 1 | -1
Cc1ccccc1C1CC(c2ccccc2OC(F)F)Nc2ncnn21 (stereo not given) | 0.4 | -4.1* | 60* | 0.2 | 75*
CC(C)CN(C(=O)c1ccc(=O)n(C)n1)c1nc2ccccc2s1 | 0.2 | -1.5 | 84* | 0.1 | 90*
CC(CC(=O)Nc1ccncc1)c1ccccc1 (stereo not given) | 0 | 0.77 | 96* | 0 | 98*
COc1ccc(C2C(C(N)=O)=C(C)Nc3nc(-c4cccc(Cl)c4)nn32)cc1OC (stereo not given) | 0.6 | 1.1 | 41 | 0.4 | 56*
Cc1cc(C)n(-c2nc3c(c(=O)[nH]c(=O)n3C)n2CC(C)C)n1 | 1.3 | 0.25 | -34 | 1 | 3
COc1ccc(-c2cc(C(F)(F)F)nc(SCC(=O)Nc3sc4c(c3C#N)CCC4)n2)cc1 | 0.3 | -2.3 | 68* | 0.7 | 28
c1nc(NCCN2CCOCC2)c2sc3nc(N4CCOCC4)c4c(c3c2n1)CCC4 | 0.8 | / | 16 | 0.9 | 8
O=C(/C=C\Nc1ccccn1)c1ccccc1 | 0.6 | -0.41 | 38 | 0.2 | 79*
CCN(CC)C(=O)CN1CCN(c2ccccc2F)CC1 | 1 | 0.97 | 3 | 0.6 | 38
O=C(CNc1ccc(Oc2ccccc2)cc1)N1CCOCC1 | 1.2 | 0.69 | -18 | 1.1 | -9
COc1ccccc1C(=O)OCC(=O)Nc1ccc(OC(F)F)cc1 | 0.7 | -0.92 | 29 | 0.5 | 53*
O=C(NC1CCCC1)c1noc2c1CCCCC2 | 0.7 | 1.4 | 30 | 0.6 | 42
O=S(=O)(c1ccc2c(c1)OCCO2)N1CCN(Cc2ccc3c(c2)OCO3)CC1 | 0.1 | -0.16 | 89* | 0.1 | 94*
COc1ccc(NC(=O)c2ccccc2NC(=O)NC2CCCCC2)cc1 | 0.8 | -0.78 | 21 | 0.8 | 21
CCOc1cccc2cc(-c3nnc(NCc4ccco4)s3)c(=O)oc12 | 2.9* | -0.99 | -190 | 0.9 | 10
Cc1nn(Cc2ccccc2Cl)c2sc(C(=O)NC(C)(C)C)cc12 | 0.6 | -1.1 | 42 | 0.6 | 37
O=C(CNS(=O)(=O)/C=C/c1ccccc1)OCC(=O)N1CCC(Cc2ccccc2)CC1 | 0.5 | -2.5 | 52* | 0.8 | 24
Cc1ccc(C(=O)NNC(=O)c2ccc(SCC3CCCO3)c([N+](=O)[O-])c2)cc1 (stereo not given) | 0.5 | 0.37 | 47 | 1.1 | -6
O=C(COc1ccc(S(=O)(=O)N2CCCC2)cc1Cl)NCc1ccc2c(c1)OCO2 | 0.5 | -0.24 | 46 | 0.8 | 16
SMILES | CYP2C9 act | Cav32 inh | CYP2C9 inhib | CYP2C19 activ | CYP2C19 inhib
CNc1nnc(-c2ccc(N(C)C)cc2)s1 | / | 0.68 | / | / | /
CCN1C(=O)c2cccc3c(S(=O)(=O)NCCc4c[nH]c5ccccc45)ccc1c23 | 0.2 | -0.6 | 84* | 0.4 | 63*
O=C(CN1C(=O)c2ccccc2S1(=O)=O)Nc1cccnc1 | / | -0.057 | / | / | /
COc1ccc(-c2nc(CCNC(=O)c3ccco3)cs2)cc1OC | 0.5 | 0.45 | 54* | 0.7 | 33
COc1ccc(N(CC(=O)Nc2cccc(OC)c2)S(=O)(=O)c2c(C)nn(C)c2C)cc1 | 0.2 | 0.42 | 83* | 0.3 | 75*
Cc1ccccc1-n1nc2c(c1NC(=O)c1ccc(Br)o1)CSC2 | 0.4 | -4.7* | 57* | 0.8 | 15
CCCCCCn1c(SCC(=O)Nc2cc(C)on2)nc2ccccc2c1=O | 0.3 | -2.3 | 71* | 0.5 | 47
Cc1c(C(=O)NCCCN2CCOCC2)sc2ncnc(N3CCN(c4ccccc4)CC3)c12 | 0.1 | 2.9 | 91* | 0.5 | 50*
CCCCCCCNC(=O)COc1ccc2c(c1)C(=O)CC(C)(C)O2 | 0 | -1.9 | 96* | 0.1 | 88*
O=C(O)CCc1c(C(=O)O)[nH]c2ccccc12 | 0.5 | 0.054 | 54* | 0.9 | 6
CCCCOC(=O)C1=C(C)Nc2ncnn2C1c1cccc(OC)c1OC (stereo not given) | 0.4 | -0.92 | 58* | 0.2 | 82*
Cc1occc1-c1nnc(SCc2nnc(-c3ccc(Cl)cc3)o2)n1C | / | 0.18 | / | / | /
O=C(Nc1cc(C(F)(F)F)ccc1N1CCOCC1)c1cccs1 | 0.9 | 0.35 | 15 | 0.4 | 59*
O=C(c1ccccc1)c1ccc(N2CCCC2)cc1 | 1.1 | 2.1 | -6 | 0.7 | 33
Cc1ccc(S(=O)(=O)N(CC(=O)NCc2ccco2)C2CCCCC2)cc1 | / | 0.07 | / | / | /
Cc1csc2c(=O)n3c(nc12)CCCCC3 | 0.8 | 1.2 | 23 | 0.8 | 22
C=CCOc1c(Cl)cc(CNc2ccc(N(C)C)cc2)cc1OC | 0.3 | 0.29 | 72* | 0 | 96*
Cc1ccc(C)c2[nH]c(=O)c(C(c3nnnn3CCc3ccccc3)N3CCOCC3)cc12 (stereo not given) | 0.8 | -1.2 | 20 | 0.8 | 22
CCOC(=O)N1CCN(C(=O)c2ccc(NC(C)=O)cc2)CC1 | 0.8 | 1.1 | 17 | 0.9 | 8
COc1ccc([N+](=O)[O-])cc1COc1cc(C)cc2oc(=O)cc(-c3ccccc3)c12 | 0.1 | -8.7* | 92* | 0.3 | 75*
CC(=O)CCCCn1c(=O)c2c(ncn2C)n(C)c1=O | 0.5 | / | 51* | 0.8 | 15
COCCCN1CN(S(=O)(=O)c2ccc(Cl)cc2)c2nc3ccccc3nc21 | 0 | -0.81 | 99* | 0 | 98*
Cc1ccc2nc3ccc(N4CCCCCCC4)nn3c(=O)c2c1 | 0.3 | 0.27 | 70* | 0.4 | 64*
CCOc1ccc(N=Nc2c(=O)[nH]n3c(=O)cc(C)[nH]c23)cc1 | 0.7 | 0.31 | 31 | 0.4 | 63*
CCOC(=O)c1c(N)c(C#N)c2n1CCCC2 | 1 | 0.68 | -4 | 1 | 1
CCOC(=O)C1CCCN(C(=O)CN2CCN(Cc3ccc(Cl)cc3)C2=O)C1 (stereo not given) | 0.9 | / | 10 | 1 | 3
O=C(Nc1ccccc1)N1CCC(c2ccccc2)C1 (stereo not given) | 0.9 | -0.55 | 12 | 0.3 | 73*
O=C(CS(=O)(=O)Cc1ccccc1)NCc1ccc2c(c1)OCO2 | 1 | 0.35 | -3 | 1 | 1
